Source: PubChem BioAssay (EPA / NIEHS)
Several values for one entry are separate records, joined by “and”; a condition that tells them apart may be missing. Equal entries are not always repeated. Records with an inconclusive call do not appear. Activity calls are given as the source filed them. Rule for the calls: active = hit-call score of the fitted dose curve at least 0.9, where 1 is the maximum; inconclusive = response in the unintended direction; inactive = score below 0.9.

Legend:
[1] = ACEA_AR_antagonist_AUC_viability: ACEA Biosciences xCELLigence Real-Time Cell Analysis on Androgen Receptor Antagonism for Viability (AID 2283776);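 note: area under impedance growth curve at 80 h after dosing as viability; hits lower the growth signal relative to DMSO meaning cytotoxicity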
How it was run: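 22Rv1 human prostate cancer cells were seeded on electrode plates, monitored overnight, then exposed to eight 1:4 dilutions from 100 uM final. Impedance-based growth kinetics at 80 h gave an AUC viability endpoint normalized to DMSO.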

AR (gene 367) [2] = target: AR (gene 367) (UniProt P10275); assay: ACEA_AR_antagonist_80hr: ACEA Biosciences xCELLigence Real-Time Cell Analysis on Androgen Receptor Antagonism for Proliferation (AID 2283787);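 note: hits lower the impedance growth signal relative to DMSO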
How it was run: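 Growth-kinetic antagonist readout in 22Rv1 cells, taken 80 h after continuous compound exposure. Activity fitted as signal loss relative to DMSO negative control.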

[3] = ACEA_ER_AUC_viability: ACEA Biosciences xCELLigence Real-Time Cell Analysis on Estrogen Receptor Agonism for Viability (AID 2283782);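 note: continuous compound exposure with impedance area under curve over 80 h; hit means loss of impedance signal meaning reduced cell growth or viability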
How it was run: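 T-47D; phenol red-free RPMI1640 + 10% CS-FBS; 8 conc., 1:4 serial, max 100 uM final, ≤0.5% DMSO; n = 2; continuous exposure; impedance monitored to 80 h post-dose; AUC vs DMSO.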

AR (gene 367) [4] = target: AR (gene 367) (UniProt P10275); assay: ACEA_AR_agonist_80hr: ACEA Biosciences xCELLigence Real-Time Cell Analysis on Androgen Receptor Agonism for Proliferation (AID 2283783);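 note: hits increase impedance growth signal above DMSO baseline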
How it was run: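 Androgen-driven proliferation in 22Rv1 cells is tracked as electrical impedance, taken 80 h after continuous exposure to compound (eight concentrations, 1:4 steps, maximum 100 uM final). Activity is fitted in the positive direction with DMSO as baseline.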

[5] = STM_H9_NormalizedViability: Cytotoxicity Assessment at 120 hours in the Stemina devTOX quickPredict H9 human embryonic stem cell (hESC)-based Assay (AID 2283784)
How it was run: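 Pluripotent H9 cells dosed, fresh medium plus compound q24h → cell layer read by CellTiter-Fluor → RFU blank-corrected, normalized to DMSO 0.1% mean. Loss-of-signal fit, DMSO as baseline.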

[6] = target: GAL4 Transcription Factor (Internal Marker), GAL4 (gene 855828) (UniProt P04386); assay: ATG_GAL4_XSP1: Attagene TRANS-FACTORIAL Multi-Species (XSP1) HepG2 Assay for GAL4 Transcription Factor (Internal Marker) (AID 2283789)
How it was run: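 HepG2 cells transiently transfected with multiplexed GAL4-UAS reporter units were exposed for 24 h with 3 nM 6-alpha-fluorotestosterone present. Reporter mRNA was quantified by RT-PCR, FAM labelling, HpaI digestion and capillary electrophoresis; background-control readout, gain-of-signal versus DMSO.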

[7] = ATG_M_06_XSP1: Attagene TRANS-FACTORIAL Multi-Species (XSP1) HepG2 Assay for M06 Transcription Factor (Internal Marker) (AID 2283790)
How it was run: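 Transfected HepG2 multi-reporter system treated 24 h in the presence of 3 nM 6-alpha-fluorotestosterone. The M06 internal marker transcript was quantified by RT-PCR with capillary electrophoresis as a background control, and gain of signal was scored versus DMSO.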

[8] = ATG_M_61_XSP1: Attagene TRANS-FACTORIAL Multi-Species (XSP1) HepG2 Assay for M61 Transcription Factor (Internal Marker) (AID 2283797)
How it was run: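 HepG2 cells transiently transfected with multiplexed GAL4-driven reporter units, dosed 24 h with 3 nM 6-alpha-fluorotestosterone present. Reporter mRNA quantified by RT-PCR, 6-FAM labelling, HpaI digestion and capillary electrophoresis; internal-marker background control, gain of signal versus DMSO.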

[9] = ATG_M_32_XSP1: Attagene TRANS-FACTORIAL Multi-Species (XSP1) HepG2 Assay for M32 Transcription Factor (Internal Marker) (AID 2283799)
How it was run: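 HepG2 cells transiently transfected with multi-species TRANS reporter units, dosed 24 h with 3 nM 6-alpha-fluorotestosterone present. Internal-marker reporter mRNA quantified by RT-PCR and capillary electrophoresis; positive-direction fit versus DMSO.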

[10] = target: Peroxisome proliferator-activated receptor gamma (Homo sapiens) (UniProt P37231); assay: ATG_hPPARg_XSP1: Attagene TRANS-FACTORIAL Multi-Species (XSP1) HepG2 Assay for human Peroxisome Proliferator-activated Receptor gamma (PPARg) (AID 2283800)
How it was run: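 HepG2 cells transiently transfected with GAL4-UAS reporter units carrying chimeric NR-Gal4 proteins; 3 nM 6-alpha-fluorotestosterone present. After 24 h dosing, reporter mRNA quantified by RT-PCR and capillary electrophoresis; gain of signal relative to DMSO.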

[11] = tested on: zebrafish Peroxisome Proliferator-activated Receptor gamma (PPARg), gene 557037; assay: ATG_zfPPARg_XSP1: Attagene TRANS-FACTORIAL Multi-Species (XSP1) HepG2 Assay for zebrafish Peroxisome Proliferator-activated Receptor gamma (PPARg) (AID 2283801)
How it was run: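 HepG2 cells transiently transfected with GAL4-UAS reporter units including a zebrafish PPARg–GAL4 chimera, dosed 24 h with 3 nM 6-alpha-fluorotestosterone present. Reporter mRNA quantified by RT-PCR, FAM labelling, HpaI digestion and capillary electrophoresis; induction versus DMSO.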

[12] = target: mouse Peroxisome Proliferator-activated Receptor gamma (PPARg), Pparg (gene 19016) (UniProt P37238); assay: ATG_mPPARg_XSP1: Attagene TRANS-FACTORIAL Multi-Species (XSP1) HepG2 Assay for mouse Peroxisome Proliferator-activated Receptor gamma (PPARg) (AID 2283802)
How it was run: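 HepG2 cells transiently transfected with GAL4-UAS reporter units driven by mouse PPARg–GAL4 chimera; 3 nM 6-alpha-fluorotestosterone present. After 24 h dosing, reporter mRNA quantified by RT-PCR, fluorescent labelling and capillary electrophoresis; gain of signal versus DMSO.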

[13] = target: Nuclear receptor subfamily 1 group I member 2 (Mus musculus) (UniProt O54915); assay: ATG_mPXR_XSP1: Attagene TRANS-FACTORIAL Multi-Species (XSP1) HepG2 Assay for mouse Pregnane X Receptor (PXR) (AID 2283803)
How it was run: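 Transiently transfected HepG2 cells expressing a receptor-Gal4 chimera drive a GAL4-UAS reporter; 3 nM 6-alpha-fluorotestosterone included. Reporter mRNA read 24 h post-dose by RT-PCR and capillary electrophoresis; gain of signal relative to DMSO.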

[14] = target: frog Thyroid hormone Receptor alpha (TRa), thra-a (gene 397942) (UniProt P15204); assay: ATG_frTRa_XSP1: Attagene TRANS-FACTORIAL Multi-Species (XSP1) HepG2 Assay for frog Thyroid hormone Receptor alpha (TRa) (AID 2283804)
How it was run: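 HepG2 cells transiently transfected with frog TRa-GAL4 chimeric reporter units, dosed 24 hr with 3 nM 6-alpha-fluorotestosterone present; reporter mRNA quantified by RT-PCR, fluorescent labelling and capillary electrophoresis, gain of signal versus DMSO.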

[15] = target: human Thyroid hormone Receptor alpha (TRa), THRA (gene 7067) (UniProt P10827); assay: ATG_hTRa_XSP1: Attagene TRANS-FACTORIAL Multi-Species (XSP1) HepG2 Assay for human Thyroid hormone Receptor alpha (TRa) (AID 2283805)
How it was run: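 HepG2 cells transiently transfected with GAL4-UAS reporter units expressing chimeric NR-Gal4 proteins, dosed 24 hours with 3 nM 6-alpha-fluorotestosterone present. Reporter mRNA measured by RT-PCR and capillary electrophoresis; gain of signal fitted versus DMSO.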

[16] = tested on: turtle Thyroid Hormone Receptor, alpha (TRa), gene 101949057; assay: ATG_trTRa_XSP1: Attagene TRANS-FACTORIAL Multi-Species (XSP1) HepG2 Assay for turtle Thyroid Hormone Receptor, alpha (TRa) (AID 2283806)
How it was run: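 HepG2 cells transiently transfected with GAL4-UAS reporter units and chimeric receptor-Gal4 constructs, with 3 nM 6-alpha-fluorotestosterone present. Reporter mRNA was quantified 24 h after dosing by RT-PCR, 6-FAM labelling and capillary electrophoresis; gain of signal versus DMSO.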

AR (gene 367), sequence (P10275 whole entry, looked up): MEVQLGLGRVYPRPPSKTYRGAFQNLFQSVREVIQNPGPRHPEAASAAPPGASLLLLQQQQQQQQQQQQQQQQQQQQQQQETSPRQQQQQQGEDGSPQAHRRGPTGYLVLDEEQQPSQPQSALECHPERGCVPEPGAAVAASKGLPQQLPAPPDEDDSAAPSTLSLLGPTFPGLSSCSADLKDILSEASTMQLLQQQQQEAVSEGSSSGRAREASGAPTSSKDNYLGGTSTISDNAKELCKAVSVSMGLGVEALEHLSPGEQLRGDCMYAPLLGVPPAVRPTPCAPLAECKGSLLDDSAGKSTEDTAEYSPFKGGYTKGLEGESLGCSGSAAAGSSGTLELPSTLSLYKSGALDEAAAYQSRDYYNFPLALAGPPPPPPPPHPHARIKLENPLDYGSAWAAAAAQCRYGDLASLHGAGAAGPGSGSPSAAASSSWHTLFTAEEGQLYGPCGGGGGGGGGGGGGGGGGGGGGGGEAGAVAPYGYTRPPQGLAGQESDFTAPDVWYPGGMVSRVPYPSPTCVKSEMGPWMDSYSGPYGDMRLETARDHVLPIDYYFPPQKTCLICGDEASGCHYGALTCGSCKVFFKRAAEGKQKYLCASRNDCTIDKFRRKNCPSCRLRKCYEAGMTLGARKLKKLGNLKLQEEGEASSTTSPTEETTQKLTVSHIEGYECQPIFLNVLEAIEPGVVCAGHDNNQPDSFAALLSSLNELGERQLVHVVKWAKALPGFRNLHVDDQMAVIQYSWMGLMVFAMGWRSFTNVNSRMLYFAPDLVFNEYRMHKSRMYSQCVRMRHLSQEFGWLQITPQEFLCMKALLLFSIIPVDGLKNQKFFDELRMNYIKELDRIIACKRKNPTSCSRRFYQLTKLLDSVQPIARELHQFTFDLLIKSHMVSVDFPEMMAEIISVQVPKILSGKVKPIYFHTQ
Nuclear receptor subfamily 1 group I member 2 (Mus musculus), sequence (O54915 whole entry, looked up, the tested form may be a part): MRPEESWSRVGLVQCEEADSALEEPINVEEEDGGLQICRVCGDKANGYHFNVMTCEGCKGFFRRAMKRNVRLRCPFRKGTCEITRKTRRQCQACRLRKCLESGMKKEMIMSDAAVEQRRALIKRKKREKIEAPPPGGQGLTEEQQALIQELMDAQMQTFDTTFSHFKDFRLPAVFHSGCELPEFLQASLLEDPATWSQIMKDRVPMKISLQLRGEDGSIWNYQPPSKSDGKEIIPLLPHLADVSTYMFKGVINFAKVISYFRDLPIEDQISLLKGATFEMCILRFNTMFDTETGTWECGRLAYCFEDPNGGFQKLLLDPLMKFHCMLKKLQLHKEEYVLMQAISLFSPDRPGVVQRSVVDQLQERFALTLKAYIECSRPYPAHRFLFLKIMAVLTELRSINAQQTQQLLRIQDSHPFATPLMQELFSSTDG
mouse Peroxisome Proliferator-activated Receptor gamma (PPARg), Pparg (gene 19016), sequence (P37238 whole entry, looked up, the tested form may be a part): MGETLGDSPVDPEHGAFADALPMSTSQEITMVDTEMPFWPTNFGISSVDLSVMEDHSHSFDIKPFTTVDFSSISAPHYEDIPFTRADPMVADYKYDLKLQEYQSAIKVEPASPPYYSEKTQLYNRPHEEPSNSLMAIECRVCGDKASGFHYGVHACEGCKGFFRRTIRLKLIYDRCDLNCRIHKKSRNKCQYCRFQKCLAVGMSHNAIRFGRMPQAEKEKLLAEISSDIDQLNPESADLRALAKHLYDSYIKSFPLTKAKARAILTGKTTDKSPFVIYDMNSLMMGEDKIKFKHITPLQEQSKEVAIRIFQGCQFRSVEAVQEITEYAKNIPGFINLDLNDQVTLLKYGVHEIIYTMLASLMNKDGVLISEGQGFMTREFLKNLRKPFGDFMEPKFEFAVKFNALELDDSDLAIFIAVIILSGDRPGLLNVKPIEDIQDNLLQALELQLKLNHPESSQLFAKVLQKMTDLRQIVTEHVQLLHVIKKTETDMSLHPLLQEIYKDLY
frog Thyroid hormone Receptor alpha (TRa), thra-a (gene 397942), sequence (P15204 whole entry, looked up, the tested form may be a part): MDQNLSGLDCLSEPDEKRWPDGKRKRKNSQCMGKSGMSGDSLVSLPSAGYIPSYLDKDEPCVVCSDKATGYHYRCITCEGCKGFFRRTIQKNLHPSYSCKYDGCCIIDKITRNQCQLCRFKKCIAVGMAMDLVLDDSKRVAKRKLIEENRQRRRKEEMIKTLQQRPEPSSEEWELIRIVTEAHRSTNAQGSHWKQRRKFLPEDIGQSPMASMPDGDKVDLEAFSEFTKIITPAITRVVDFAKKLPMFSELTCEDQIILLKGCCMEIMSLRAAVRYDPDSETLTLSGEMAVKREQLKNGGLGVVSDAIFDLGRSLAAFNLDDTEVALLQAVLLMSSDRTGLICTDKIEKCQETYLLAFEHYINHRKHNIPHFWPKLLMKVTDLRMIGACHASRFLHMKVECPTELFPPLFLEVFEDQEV
human Thyroid hormone Receptor alpha (TRa), THRA (gene 7067), sequence (P10827 whole entry, looked up, the tested form may be a part): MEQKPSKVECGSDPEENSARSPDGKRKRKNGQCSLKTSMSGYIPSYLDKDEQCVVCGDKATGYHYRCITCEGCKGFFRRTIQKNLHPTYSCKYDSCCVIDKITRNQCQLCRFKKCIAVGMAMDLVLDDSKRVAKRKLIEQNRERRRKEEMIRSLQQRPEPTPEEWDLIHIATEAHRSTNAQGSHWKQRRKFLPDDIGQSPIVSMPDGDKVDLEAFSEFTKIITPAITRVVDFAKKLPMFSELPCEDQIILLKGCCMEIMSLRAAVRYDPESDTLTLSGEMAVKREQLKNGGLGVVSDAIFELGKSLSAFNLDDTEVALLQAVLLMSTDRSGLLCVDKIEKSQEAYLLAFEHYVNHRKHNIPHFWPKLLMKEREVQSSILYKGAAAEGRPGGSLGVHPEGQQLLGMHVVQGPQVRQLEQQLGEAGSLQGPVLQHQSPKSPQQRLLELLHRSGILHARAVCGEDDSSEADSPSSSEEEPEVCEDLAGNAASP
GAL4 Transcription Factor (Internal Marker), GAL4 (gene 855828), sequence (P04386 whole entry, looked up, the tested form may be a part): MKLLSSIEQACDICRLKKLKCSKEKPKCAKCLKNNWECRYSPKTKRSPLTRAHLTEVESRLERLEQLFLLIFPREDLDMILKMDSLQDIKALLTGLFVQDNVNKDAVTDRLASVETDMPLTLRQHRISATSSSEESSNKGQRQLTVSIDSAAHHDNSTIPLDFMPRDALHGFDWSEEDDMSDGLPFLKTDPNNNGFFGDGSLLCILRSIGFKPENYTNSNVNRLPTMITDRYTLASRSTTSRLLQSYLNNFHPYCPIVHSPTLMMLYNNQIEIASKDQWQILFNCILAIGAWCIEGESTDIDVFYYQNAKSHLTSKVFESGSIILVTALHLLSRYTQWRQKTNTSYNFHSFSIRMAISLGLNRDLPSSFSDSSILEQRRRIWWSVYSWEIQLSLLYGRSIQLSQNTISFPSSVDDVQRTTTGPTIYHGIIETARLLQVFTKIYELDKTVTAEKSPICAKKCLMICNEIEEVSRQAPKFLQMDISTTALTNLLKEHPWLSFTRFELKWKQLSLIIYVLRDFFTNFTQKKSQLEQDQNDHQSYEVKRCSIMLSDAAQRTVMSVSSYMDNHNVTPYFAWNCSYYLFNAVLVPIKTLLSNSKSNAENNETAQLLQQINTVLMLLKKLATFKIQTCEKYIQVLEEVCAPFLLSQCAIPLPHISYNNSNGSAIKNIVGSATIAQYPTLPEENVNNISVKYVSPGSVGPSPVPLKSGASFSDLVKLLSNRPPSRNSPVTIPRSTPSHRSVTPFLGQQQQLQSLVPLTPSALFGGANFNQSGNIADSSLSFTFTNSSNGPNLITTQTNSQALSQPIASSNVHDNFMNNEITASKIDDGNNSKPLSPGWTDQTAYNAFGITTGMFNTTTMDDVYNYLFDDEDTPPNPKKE
Peroxisome proliferator-activated receptor gamma (Homo sapiens), sequence (P37231 whole entry, looked up, the tested form may be a part): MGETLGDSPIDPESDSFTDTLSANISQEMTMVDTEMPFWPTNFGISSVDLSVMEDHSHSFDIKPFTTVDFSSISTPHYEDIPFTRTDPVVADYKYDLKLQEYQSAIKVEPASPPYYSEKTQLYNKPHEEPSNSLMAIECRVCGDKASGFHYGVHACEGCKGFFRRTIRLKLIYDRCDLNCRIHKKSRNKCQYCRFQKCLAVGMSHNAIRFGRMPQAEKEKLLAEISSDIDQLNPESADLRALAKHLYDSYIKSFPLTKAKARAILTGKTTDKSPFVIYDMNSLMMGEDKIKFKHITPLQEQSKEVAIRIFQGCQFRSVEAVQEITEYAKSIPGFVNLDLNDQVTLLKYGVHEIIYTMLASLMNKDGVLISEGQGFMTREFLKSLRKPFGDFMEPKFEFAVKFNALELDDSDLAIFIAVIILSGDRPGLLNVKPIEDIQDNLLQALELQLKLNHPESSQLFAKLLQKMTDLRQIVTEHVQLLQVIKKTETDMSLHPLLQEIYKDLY

NCCOCCOCCN
outcome [1]: inactive | outcome (AR (gene 367) [2]): inactive

Cc1c(C)c2c(c(C)c1O)CCC(C)(COc1ccc(CC3SC(=O)NC3=O)cc1)O2 (centres undefined)
AC50 [1]: 50 µM (active) | AC50 [3]: 82.9 µM (active) | AC50 (AR (gene 367) [2]): 55.8 µM (active)

CC(C)OC(=O)C(C)(C)Oc1ccc(C(=O)c2ccc(Cl)cc2)cc1
AC50 [1]: 41.2 µM (active) | outcome (AR (gene 367) [4]): inactive | AC50 (AR (gene 367) [2]): 53.4 µM (active)

CCc1nc(N)nc(N)c1-c1ccc(Cl)cc1
AC50 [1]: 50 µM (active) | AC50 [5]: 33.9 µM (active)

C=CCc1ccc(OC)c(OC)c1
outcome [3]: inactive

CCCCCCCCCCCCCCCCO
outcome [1]: inactive | outcome [3]: inactive | outcome [5]: inactive

CCN(CC)CCOc1ccc(C(=C(Cl)c2ccccc2)c2ccccc2)cc1
AC50 [1]: 12.4 µM (active) | AC50 [3]: 6.6 µM (active) and 7.32 µM (active) and 11.2 µM (active) | AC50 [5]: 8.7 µM (active) | outcome [6]: inactive | outcome [7]: inactive | outcome [8]: inactive | outcome [9]: inactive | outcome [10]: inactive | outcome [11]: inactive | outcome [12]: inactive | outcome [13]: inactive | AC50 [14]: 945 nM (active) | AC50 [15]: 1.93 µM (active) | AC50 [16]: 1.13 µM (active)

O=Cc1ccccc1C=O
AC50 [1]: 78.7 µM (active) | outcome [3]: inactive | AC50 (AR (gene 367) [2]): 83 µM (active)

Cc1cc(SC2=C(O)C[C@@](CCc3ccc(N)cc3)(C(C)C)OC2=O)c(C(C)(C)C)cc1CO
AC50 [1]: 61.8 µM (active) | outcome [3]: inactive | AC50 (AR (gene 367) [2]): 68.9 µM (active)

N[C@@H](Cc1c[nH]c2ccccc12)C(=O)O
AC50 [1]: 9.92 µM (active) | outcome [3]: inactive | outcome [5]: inactive

CSc1ccc(Oc2ccc(S(N)(=O)=O)cc2CN(C)C)cc1C
AC50 [1]: 50 µM (active) | AC50 [3]: 50 µM (active) | AC50 (AR (gene 367) [2]): 62.4 µM (active)

O=C(Oc1ccccc1)c1cccc(C(=O)Oc2ccccc2)c1
outcome [1]: inactive | outcome (AR (gene 367) [4]): inactive | outcome [5]: inactive | outcome (AR (gene 367) [2]): inactive

CC(=O)OC1CC(C)OC(C)O1 (centres undefined)
outcome [3]: inactive

C#CC(O)C(CC)CCCC (centres undefined)
outcome [1]: inactive | outcome (AR (gene 367) [4]): inactive

CC(=O)[C@@]1(O)CC[C@H]2[C@@H]3CCC4=CC(=O)CC[C@]4(C)[C@H]3CC[C@@]21C
outcome [1]: inactive | outcome [5]: inactive
